The text below walks through data of PubChem BioAssay AID504326 (The Scripps Research Institute Molecular Screening Center, 2011).

Molecules are shown by their SMILES. The campaign covered roughly 340,000 compounds. About 990 (0.29%) were called active. Only a selection was taken, and actives are over-represented in it overall. A number with no mark means an inactive call. Rule as the data show it: active = activation above about 18%; inactive = the rest.

The target in this experiment is Mu-type opioid receptor (Homo sapiens) + Delta-type opioid receptor (Homo sapiens) (UniProt P35372+P41143). In words: inducers of mu-delta opioid receptor heterodimers – cell-based, luminescence, primary screen (AID 504326).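 Also: 0% = vehicle-treated cells and 100% = reference agonist.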 The conditions noted are these: cells, OPRM1-OPRD1 heterodimerization, at 9.3 µM, hits give high values.
Chain of Mu-type opioid receptor (Homo sapiens) + Delta-type opioid receptor (Homo sapiens) (P35372 whole entry, looked up): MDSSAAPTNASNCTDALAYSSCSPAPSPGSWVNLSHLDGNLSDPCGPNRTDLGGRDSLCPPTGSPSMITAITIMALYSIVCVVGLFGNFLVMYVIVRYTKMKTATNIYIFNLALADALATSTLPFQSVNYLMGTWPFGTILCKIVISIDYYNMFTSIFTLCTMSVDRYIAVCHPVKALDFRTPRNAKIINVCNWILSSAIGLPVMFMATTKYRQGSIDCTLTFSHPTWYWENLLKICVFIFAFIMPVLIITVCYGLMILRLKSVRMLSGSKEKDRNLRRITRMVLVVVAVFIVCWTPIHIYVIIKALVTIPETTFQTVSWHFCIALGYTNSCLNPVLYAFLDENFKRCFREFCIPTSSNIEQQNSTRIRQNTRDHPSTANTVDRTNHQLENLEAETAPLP
Chain of Mu-type opioid receptor (Homo sapiens) + Delta-type opioid receptor (Homo sapiens) (P41143 whole entry, looked up): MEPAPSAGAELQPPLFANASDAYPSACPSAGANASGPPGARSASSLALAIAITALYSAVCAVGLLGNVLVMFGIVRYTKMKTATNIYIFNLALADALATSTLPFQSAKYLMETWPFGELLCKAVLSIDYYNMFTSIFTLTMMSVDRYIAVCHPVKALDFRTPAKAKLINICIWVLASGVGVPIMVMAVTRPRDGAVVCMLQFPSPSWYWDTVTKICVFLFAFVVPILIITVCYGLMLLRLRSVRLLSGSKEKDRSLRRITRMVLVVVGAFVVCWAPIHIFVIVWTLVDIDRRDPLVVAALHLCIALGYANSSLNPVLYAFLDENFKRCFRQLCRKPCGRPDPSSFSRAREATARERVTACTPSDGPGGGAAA
As to `CCCCN(C(=O)COc1ccc(NC(C)=O)cc1)C1CCS(=O)(=O)C1` (stereo not drawn), the activation is -1.71%. Take `CCNC(=O)CN(c1ccc(C)cc1)S(=O)(=O)c1ccc(SC)cc1`: the activation is -4.37%. As to `Cc1cccc(N2CCN(C(=O)c3ccccc3NC(=O)C3CCCCC3C(=O)O)CC2)c1` (stereo not drawn), the activation is -1.68%. On to `COc1cc(C(=O)N(Cc2ccc(N(C)C)cc2)C2CCS(=O)(=O)C2)cc(OC)c1OC` (stereo not drawn), for which the activation is -1.82%. With `O=S(=O)(c1ccc(Br)cc1)N1CCC(c2nc3ccccc3[nH]2)CC1` the figure was 1.07%; with `CSc1sc(C)cc1C1C(C#N)=C(N)N(c2cccnc2)C2=C1C(=O)CCC2` (stereo not drawn), -1.23%; with `CCOC(=O)N1CCN(c2c(NCCN3CCN(c4ccccc4F)CC3)c(=O)c2=O)CC1`, -1.83%. For the compound `C=C(C)COc1ccc(-c2n[nH]c(C)c2-c2ccccc2)c(O)c1`, the activation is 20.9% (active). With `CC1CCCN(CCOCCOc2ccccc2-c2ccccc2)C1` (stereo not drawn) the figure was 18.4% (active); with `Cc1ccc(S(=O)(=O)NC(C)C(=O)Nc2ccccc2C(=O)N2CCCC2)cc1` (stereo not drawn), 2.72%. Consider `CCc1ccc(N(CC(=O)NCc2cccnc2)S(=O)(=O)c2ccccc2)cc1`, for which the activation was -1.13%. For `CCCC(=O)NC(C)C(c1cccs1)N1CCN(c2ccccc2)CC1` (stereo not drawn) the value was 25.9% (active); for `Cc1ccc(C)c(S(=O)(=O)Nc2cccc(-n3cnnn3)c2)c1`, -2.5%; for `CCSC1=C(C#N)C(=O)n2c1cc1c2CCCC1`, -1.61%. For `Cc1cc(C)c(S(=O)(=O)N2C=CC(C(F)(F)F)=NCC2)c(C)c1` the value was 0.24%; for `CC(C)Cc1nnc(NC(=O)CN2C(=O)NC3(CCCCC3)C2=O)s1`, -1.6%; for `COCCCNC(=O)Cn1cc(/C=C(\C#N)C(=O)N2CCN(c3ccccc3)CC2)c2ccccc21`, -0.49%. With `Cc1cc(C)c2c(=O)[nH]c(SCC(=O)Nc3ccc(Br)cc3)nc2n1` the figure was 2.08%; with `CN(C)C(CNC(=O)c1ccc(S(=O)(=O)NCc2ccco2)cc1)c1ccccc1` (stereo not drawn), 20.7% (active). For the compound `COc1cc(/C=N/NC(=O)Nc2ccccc2)ccc1OCCOc1ccccc1C`, the activation was 28% (active). On to `O=C(NC1=CC(=O)c2ccccc2C1=O)c1ccccc1`, for which the activation is 20% (active). With `C[C@H]1CCC(=O)N([C@H](CSc2ccccc2)Cc2ccccc2)CC1` the figure was 2.5%; with `CC(C)(C)OC(=O)CNC(=O)c1[nH]cnc1C(=O)N[C@@H](Cc1ccccc1)C(=O)OCc1ccccc1`, 14.2%; with `CC(NC(=O)C(C)(C)C)C(c1cccs1)N1CCN(Cc2ccccc2)CC1` (stereo not drawn), -1.34%. For `COc1ccc(Cc2nnc(N/N=C/c3ccccc3O)[nH]c2=O)cc1OC` the value was -0.28%. For `CC(=O)c1ccc(NC(=O)C(C)NCc2ccc(Cl)cc2)cc1` (stereo not drawn), the activation is -0.65%. For `Cc1ccc(S(=O)(=O)N(CC(=O)Nc2cccnc2)c2ccc(Br)cc2)cc1` the value was 24.9% (active); for `CC(CNc1ccc([N+](=O)[O-])c2cccnc12)Nc1c([N+](=O)[O-])cc(C(F)(F)F)cc1[N+](=O)[O-]` (stereo not drawn), 0.2%. For `O=C(CC(c1ccccc1)c1ccccc1)NCC(O)c1ccc([N+](=O)[O-])cc1` (stereo not drawn) the value was 2.4%. With `O=C(N1CCOCC1)N(Cc1ccccc1)c1ccccn1` the figure was -1.92%; with `COc1ccc(OC)c(CN2CCN(C(=O)CNC(=O)c3cc(C)cc(C)c3)CC2)c1`, -5.2%. Consider `Cc1ccc(Nc2ccccc2N)cc1`, for which the activation is 21.4% (active).

For the compound `O=C(CC(NC(=O)c1ccccc1)c1ccccc1)Nc1ccc(F)c(F)c1` (stereo not drawn), the activation is 1.24%.

Consider `O=C1C=C(NS(=O)(=O)c2ccccc2)C(=O)c2ccccc21`, for which the activation is 1.48%. With `CC(NC(=O)c1ccccc1)C(=O)Nc1ccccc1` (stereo not drawn), the activation is -3.96%. For `CCOc1ccccc1-c1nc(CN2CCC(C(=O)N3CCOCC3)CC2)c(C)o1` the value was -0.49%.

Turning to `Cc1ccc(N2C(=O)N3[C@@H]4c5ccccc5OC[C@@H]4[C@@H](c4ccccc4)[C@@]3(C)C2=O)cc1`, the activation was -1.07%. Turning to `O=C(Nc1ncccc1O)c1ccc(S(=O)(=O)N2CCCCCC2)cc1`, the activation was -4.61%. For `CCOC(=O)c1sc(NC(=O)C2CSC3(C)CCC(=O)N23)nc1C` (stereo not drawn) the value was -4.78%; for `Cc1c(C(=O)c2cccc([N+](=O)[O-])c2)c2ccccn2c1CCC#N`, -2.59%. Take `O=C(C1CC1)N1N=C2CCCCC2C1(O)C(F)(F)F` (stereo not drawn): the activation is -1.35%.

For `Cc1ccc(S(=O)(=O)NC(C(=O)N2CCOCCOCCOCCOCC2)c2ccccc2)cc1` (stereo not drawn), the activation was -1.61%. For `OCC1(Cc2ccccc2)CCN(Cc2cc3ccccc3o2)CC1` the value was 0.65%; for `COc1ccc(NC(=O)CCC(=O)Nc2cc(OC)c(NC(=O)c3ccco3)cc2OC)c(OC)c1`, 0.82%; for `COc1ccc(C(=O)Nc2cc(C)ccc2NC(=O)COc2ccccc2)cc1`, 0.51%.

Regarding `CNC(=O)c1[nH]cnc1C(=O)N[C@@H](CC(C)C)C(=O)OC(C)(C)C`, the activation is 0.92%. As for `CC(c1ccccn1)N(C)C(=O)c1ccc2nc(Cc3cccc(Cl)c3)oc2c1` (stereo not drawn), the activation is -0.53%. For `CC1=NNC(=O)C1CCC(=O)N/N=C\c1ccc(Cl)c(Cl)c1` (stereo not drawn), the activation is -0.87%.

Regarding `Cc1ccc(O)c(NC(=S)NC(=O)COc2ccc(Br)cc2)c1`, the activation was 22.7% (active).

Consider `CN(C)CCNC(=O)Cc1ccc([N+](=O)[O-])cc1`, for which the activation was -3.71%.

With `CCNS(=O)(=O)c1ccc(NC(=O)Nc2cccc(OC)c2)cc1`, the activation was 62.3% (active). With `c1ccc(-c2ccccc2OCCN2CCCCC2)cc1` the figure was -3.6%; with `CN(Cc1ccc(F)cc1)C(=O)CN1C(=O)c2ccccc2S1(=O)=O`, -2.95%; with `COc1cc(C(=O)OC(C)C(=O)NCC2CCCCC2)cc(NC(=O)c2ccco2)c1OC` (stereo not drawn), 26.7% (active).

As to `CCn1nnnc1SCC(=O)Nc1ccc(N(C)C)cc1`, the activation is -1.37%.

As to `Cc1ccc(CNC(=O)[C@@H](NC(=O)Cc2ccccc2)C(C)C)cc1`, the activation is 2.39%. For `Cc1cccc(Oc2c([N+](=O)[O-])c(=O)n(C)c3ccccc23)c1` the value was 1.78%; for `CN(CC(=O)NCCc1ccccc1)S(=O)(=O)c1cnc[nH]1`, -1.45%.

`Cc1ccc(C)c(N(CC(=O)NCc2ccco2)C(=O)CCC(=O)Nc2ccccn2)c1`: the activation was -3.72%. For `CN(CC(=O)NCc1cccnc1)S(=O)(=O)c1cc(Cl)ccc1Cl` the value was -3.02%. For `Cc1ccc(CCN2CC(C(=O)NCCc3ccccc3)CC2=O)cc1` (stereo not drawn), the activation is -2.88%. With `COc1ccc(CCNC(=O)C(Sc2ccccn2)c2ccccc2)cc1OC` (stereo not drawn) the figure was -2.64%; with `O=C(N[C@@H](Cc1ccccc1)C(=O)OCc1ccccc1)c1nc[nH]c1C(=O)NC1CCNCC1`, -2.25%; with `O=C(NCc1cn2ccsc2n1)Nc1ccc(Cl)cc1`, 30.4% (active).

`COc1cccc(CNc2nc(C(F)(F)F)nc3ccccc23)c1`: the activation is 5.18%. Take `Cc1ccc(CNC(=O)CC(NC(=O)c2ccccc2)c2ccccc2)cc1` (stereo not drawn): the activation was 22.7% (active).

In the case of `CCCCNC(=O)CSc1nc2n[nH]c(C)c2c(=N)n1-c1cccc(Cl)c1C`, the activation is 0.12%. As to `Cc1cccc(OCC(=O)Nc2ccccc2F)c1`, the activation is -3.72%.

As to `COc1ccccc1C(=O)COC(=O)COc1ccc(C#N)cc1`, the activation is -3.44%. With `COc1ccc(C(CNC(=O)c2ccc(S(=O)(=O)Nc3ccccc3F)cc2)N(C)C)cc1` (stereo not drawn) the figure was -3.41%.

On to `CCN(CC)C(=O)CC1(c2ccccc2OC)CCOC(C(C)C)C1` (stereo not drawn), for which the activation was -2.63%. Regarding `CCOC(=O)C1(CC2CCCCO2)CCN(Cc2nc(-c3cccs3)oc2C)CC1` (stereo not drawn), the activation was 45.6% (active).

For the compound `COC(=O)CCCC1=CC2=C(c3ccccc3)C(=O)C(C)(OC(=O)C3CCCC3)C(=O)C2=CN1c1ccc(OC)cc1` (stereo not drawn), the activation was -1.53%. For `CC(=O)Nc1ccc(S(=O)(=O)N(C)c2ccc(OCC(=O)OCC(=O)N3CCCCC3)cc2)cc1`, the activation is -0.7%.

As for `COc1ccc(N2C(=O)c3ccccc3NC2c2ccc(OC)c(CN3CCOCC3)c2)cc1` (stereo not drawn), the activation was -3.57%. For `COc1ccc(/C=C/C(=O)Nc2ccc(C34CC5CC(CC(O)(C5)C3)C4)cc2)cc1OC` the value was 3.53%. With `C=C(C)COc1ccc(-c2ncncc2-c2ccc(OC)cc2)c(O)c1` the figure was 0.28%; with `Cc1ccc(NC(=S)NC(NC(=O)Cc2cccc3ccccc23)C(Cl)(Cl)Cl)cc1` (stereo not drawn), 43.3% (active); with `CC(NC(=O)Nc1ccccc1)C(c1cccs1)N1CCN(c2ccccc2)CC1` (stereo not drawn), -1.69%. For `CCCC1(C(=O)OC)NC(c2ccco2)C2C(=O)N(C)C(=O)C21` (stereo not drawn) the value was -1.73%; for `Cn1cccc1/C=N/NC(=O)c1ccc(OC(F)(F)C(F)F)cc1`, -1.62%; for `Cc1ccc(S(=O)(=O)N(Cc2cccc([N+](=O)[O-])c2)C(=O)N2CCN(C)CC2)cc1`, 2.18%. As to `COc1ccccc1C(CNC(=O)c1ccc(C)c(S(=O)(=O)N2CCCCC2)c1)N(C)C` (stereo not drawn), the activation is 33.2% (active). With `O=C(Cc1ccc(S(=O)(=O)N2CCOCC2)s1)N1CCN(c2ccc(C(F)(F)F)cc2[N+](=O)[O-])CC1` the figure was -0.92%.

`CCOc1ccc(-c2c(C)n([O-])c3c([n+]2=O)CCCC3)cc1`: the activation was -0.63%.

As for `COc1cccc(NC(=O)c2ccccc2N(Cc2ccccc2)S(C)(=O)=O)c1`, the activation was -3.67%. As to `O=C(CNC(=O)c1ccccc1F)c1ccc(Br)cc1`, the activation is -3.5%.

Regarding `Cc1ccc(OCC(=O)Nc2ccc(NC(=O)c3cccs3)cc2)c(C)c1`, the activation was 19.7% (active). With `CCS(=O)(=O)c1ccc(O)c(NC(=O)COc2ccc(Cl)cc2)c1`, the activation was -5.16%. For `CCOC(=O)c1c(C)[nH]c2c1-c1ccccc1C(=O)C2=O` the value was 22.6% (active); for `COc1ccc(/C=C2/S/C(=N/N=C3\CC4CCC3(C)C4(C)C)NC2=O)cc1` (stereo not drawn), 0.11%; for `CCc1ccc(NC(=O)CS(=O)CC(=O)N2CCN(c3ccccc3F)CC2)cc1` (stereo not drawn), -0.39%. For `Cc1ccc2nc(-c3ccncc3)cc(C(=O)Nc3ccncc3)c2c1` the value was 24% (active).
